# Pf growth 96h – P. falciparum growth inhibition at 96 hours; P. falciparum luciferase reporter growth, 96 h; Potency, µM (doses to about 28.7 µM), actives largely listed as inhibitors; 6.9% of 320,000 active; AID 504834
#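 Delayed-death screen, second-generation endpoint: infected erythrocytes, 2% hematocrit, 0.05% parasitemia final; 96 hours at 37 C, 5% CO2; luciferase detection reagent; luminescence decrease equals reduced growth.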
# Pf growth 48h – P. falciparum growth inhibition at 48 hours (one generation); P. falciparum luciferase growth in erythrocytes, 48 h; Potency, µM (series often up to 28.7 µM), hits mostly inhibitors; AID 504832; 5.9% of 310,000 active
#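 In quantitative HTS format, infected erythrocytes bearing luciferase-reporter parasites were treated for a single generation at 37 C. Luminescence after adding detection reagent served as the growth measure.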
# Cycloheximide cs – counter-screen hit for Shiga toxin inhibitors, cycloheximide; cell reporter, cycloheximide protein synthesis inhibition counterscreen; max response, %; 12% of 300,000 active; in the data active = max response mostly above about 13%, no sharp cut-off; inactive = mostly below about 14%; also: read at 38.3 µM for the half of the compounds with a filed dose
# Shiga inhibitor – inhibitors of Shiga toxin in Vero cells | Vero cells, Shiga toxin protein synthesis inhibition reporter | inhibition, % at 38.7 µM | 9.2% of 290,000 active | AID 2315; in the data active = inhibition mostly above about 28%, no sharp cut-off; inactive = mostly below about 43%
# Hits are given with their value; - = inactive; ? = inconclusive; . = no result shown; [ ] = remark or other dose. This is a sample that favours compounds with a hit; in the whole collection about 21% have one here. Unless noted, calls follow the shape of the dose curve; as a rule, active = well fitted inhibition curve with a large enough effect; inconclusive = small, poorly fitted or top-dose-only effect, or another doubt; inactive = no such curve, though single readings can be large or run the other way.
SMILES,Pf growth 96h,Pf growth 48h,Cycloheximide cs,Shiga inhibitor
Cc1cc(C(=O)COC(=O)CC2Sc3ccccc3NC2=O)c(C)n1-c1ccccc1 (stereo unspecified),?,-,66.2,49.7
O=C1[C@H]2[C@@H](/C=C/c3ccccc3)N3C(=O)CN(Cc4ccccn4)C(=O)[C@@]3(Cc3ccccc3)[C@H]2C(=O)N1c1ccccc1,-,-,-,-
COc1ccc(CCN2CC(C(=O)NCCN3CCOC3=O)CCC2=O)cc1 (stereo unspecified),-,-,-,-
O=C(c1ccc([N+](=O)[O-])cc1)N1CCC(Cc2ccccc2)CC1,?,-,-,-
CCCC1(C(=O)OC)NC(c2cccc(F)c2)C2C(=O)N(CC)C(=O)C21 (stereo unspecified),-,-,-,-
C=C1C(CCl)(CCl)C2(Cl)C(Cl)C(Cl)C1(Cl)C2(Cl)Cl (stereo unspecified),2.7µM,1.9µM,.,.
CCOC(=O)c1cnc2cc(C)nn2c1C,-,.,-,-
Clc1cccc2sc(N3CCCCC3)nc12,.,-,32,82
COc1cccc(CNc2ccc(F)c(Cl)c2)c1O,-,?,-,-
Cc1ccc2nc(-c3cccc(N)c3)[nH]c2c1,-,-,17,33
NCCSC1CC(=O)N(c2ccc(Cl)c(Cl)c2)C1=O (stereo unspecified),?,-,16,-
COc1ccc(/C=C/C(=O)Nc2ccccc2C(=O)N2CCCC2)cc1,-,-,-,53
CCOC(=O)c1ccc(NC(=O)CSc2nncn2-c2cccnc2)cc1,?,-,-,-
O=C(Cn1c(=O)c2cccn2c2ccccc21)NCCc1ccc(Cl)cc1,10µM,-,-,-
Nc1ccc(Nc2nc3ccccc3[nH]2)cc1,-,?,-,-
Cc1onc(-c2ccccc2)c1C(=O)Nc1nc(-c2ccccc2)cs1,.,-,31,96
O=C(CCS(=O)(=O)c1ccc(Br)cc1)NC1CCCCCC1,11.7µM,-,-,-
Cc1ccc(C)c(NC(=O)c2nc(Cl)ccc2Cl)c1,-,-,25.5,-
Cc1ccc(NC(=O)Cn2nnc(C(=O)NCc3ccc4c(c3)OCO4)c2N)cc1,-,-,-,-
COc1cc2nc(Nc3ccc(C)c(C)c3)nc(N)c2cc1OC,-,0.52µM,-,-
O=C(/C=C/c1cn(-c2ccccc2)nc1-c1ccccc1)Nc1ccc(C(=O)O)cc1,-,-,-,63.0
CC(=O)Oc1ccc2ccccc2c1C(NC(=O)Cc1ccccc1)c1ccccc1 (stereo unspecified),?,4.1µM,-,-
Clc1ccc(CSc2ncn(-c3ccccc3)n2)cc1,-,-,31.3,-
O=C(Nc1ccc(Cl)c(C(F)(F)F)c1)N1CCCC(O)C1 (stereo unspecified),0.66µM,-,-,-
COc1ccc(/C=C\C(=O)Oc2cccc(/C=N/NC(=O)Cc3ccc(OC)c(OC)c3)c2)cc1,?,?,65,46
SMILES,Pf growth 96h,Pf growth 48h,Cycloheximide cs,Shiga inhibitor
CN1CCN(NC(=O)CN(C)S(=O)(=O)c2cc(Cl)ccc2Cl)CC1,11.7µM,-,-,-
CCNc1nc(NCC)n2c(SCC(=O)Nc3ccc(CC)cc3)nnc2n1,?,10µM,.,.
COc1ccccc1NC(=O)c1c[nH]c2ccccc12,-,-,34,52
CCn1c(SCC(=O)NC2CCCC2)nnc1-c1ccncc1,-,-,-,-
O=C(Nc1ccc(NS(=O)(=O)c2ccccc2)cc1)c1ccccc1,-,-,-,-
COc1ccc([C@@H]2[C@@H]3C(=O)N(C(C)(C)C)C(=O)[C@@H]3[C@]3(CC(C)C)C(=O)N(c4ccc(C(F)(F)F)cc4)C(=O)N23)cc1,3.7µM,12µM,-,-
Clc1cccc(-c2cc3nc4c(c(N5CCOCC5)n3n2)CCCC4)c1,.,?,22,-
COC1CCN(C(=O)c2ccc3oc(C(C)C)nc3c2)CC1,-,-,23,20
COc1ccc(-c2noc(CNC(=O)CCN3C(=O)[C@H]4CC=CC[C@H]4C3=O)n2)cc1,12µM,-,-,-
CN=c1scc(C)n1/N=C/c1ccc(O)cc1O,-,-,25,30
Cc1cc2c(cc1S(=O)(=O)N(C)Cc1ccccc1)OCC(=O)N2,-,-,-,-
CCN(CC(=O)Nc1cc(Cl)ccc1C)C(=O)C1COc2ccccc2O1 (stereo unspecified),-,?,.,.
Cc1ccc(S(=O)(=O)Cn2nnnc2C(CC(C)C)N2CCN(C3CCCC3)CC2)cc1 (stereo unspecified),-,?,-,-
COc1ccc(COc2cccc(C=O)c2)cc1,-,-,.,.
NCCc1ccn[nH]1,-,-,.,.
COc1cc(/C=N/Nc2ncnc3sc4c(c23)CCC4)ccc1O,?,?,-,-
[N-]=[N+]=NC(c1ccccc1)c1nc2ccccc2[nH]c1=O (stereo unspecified),-,-,26.9,-
O=C(NNc1cc(N2CCOCC2)nc(N2CCOCC2)n1)C12CC3CC(CC(C3)C1)C2,-,?,-,-
C=CCc1cccc(CNc2nc3ccccc3n2CC)c1O,.,15µM,-,-
Cc1cccc2cc(C(c3nnnn3Cc3ccc4c(c3)OCO4)N3CCCC3)c(=O)[nH]c12 (stereo unspecified),?,7.4µM,-,-
Cc1nc2ccccc2c(=O)n1NC(=O)c1ccc(C(C)(C)C)cc1,?,-,-,-
